Measured values reported in PubChem BioAssay.
Activity calls are given as the source filed them.

How the values were obtained:
[1] = system: Human papillomavirus type 1a protein E7 (residues 44-93); assay: HPV1a E7 fragment binders on microarrays, primary screen, biochemical, small-molecule microarray, residues 44-93, 635 nm fluorescence (AID 1108); conditions: small-molecule microarray binding, fluorescence 635 nm; higher = more signal;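 note: E7 fragment applied at 1 µg/mL in TBST for 1 h at 4 C; score combines spot fluorescence with its signal to noise ratio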
[2] = modulators of HCV replicon luciferase signal, primary screen, HCV replication inhibitor project, Huh7 cells, luciferase reporter (AID 1109); conditions: 48 h, higher = more signal;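 note: huh7 hepatoma cells harbouring a luciferase neomycin HCV replicon reporter; luciferase luminescence as measure of HCV replicon replication; test concentration not given here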
[3] = target: Left-right determination factor 2 (Homo sapiens) (UniProt O00292); assay: LEFTY2 binders on small-molecule microarrays, primary screen, biochemical, small-molecule microarray, 635 nm fluorescence scan (AID 1110); conditions: LEFTY2 binding, higher = more signal
[4] = target: Calmodulin-1 (Homo sapiens) (UniProt P0DP23); assay: CALM1 binders on microarrays, EGTA buffer, profiling panel, biochemical, small-molecule microarray, Cy5-labelled CALM1 (AID 1111); conditions: Cy5-CALM1 binding fluorescence, higher = more signal;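 note: labelled calmodulin applied in Tris saline Tween buffer holding calcium plus EGTA and DTT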
[5] = target: Calmodulin-1 (Homo sapiens) (UniProt P0DP23); assay: calcium-bound CALM1 binders on microarrays, profiling panel, artefact control for SMM control-protein annotation, biochemical, small-molecule microarray, Cy5-labelled CALM1, plus calcium (AID 1112); conditions: Cy5-CALM1 binding fluorescence, higher = more signal;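 note: score merges spot fluorescence with signal to noise from triplicate slides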
[6] = small-molecule microarray binders of probe aWnt5a, primary screen, biochemical, biotinylated probe, 635/667 nm fluorescence (AID 1113); conditions: higher = more signal;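 note: score merges 667 nm fluorescence intensity with signal-to-noise per printed feature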
[7] = small-molecule microarray binders of probe aShh, primary screen, biochemical, biotinylated probe, 635/667 nm fluorescence (AID 1114); conditions: higher = more signal;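 note: probe is biotin-labelled aShh protein from a stem cell growth factor screen; measures binding of labelled protein to compounds printed on the slide; score merges feature fluorescence at 667 nm with signal-to-noise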
[8] = small-molecule microarray binders of probe aNog, primary screen, biochemical, biotinylated probe, 635/667 nm fluorescence (AID 1115); conditions: higher = more signal;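 note: probe is biotinylated aNog protein used at 0.15 µg/mL for 1 h at 4 C; z-score combines 667 nm fluorescence of each spot with its signal to noise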
[9] = target: Torsin-1A-interacting protein 1 (Homo sapiens) (UniProt Q5JTV8); assay: LAP1 binders from COS7 cell lysate, primary screen, small-molecule microarray, 635/667 nm fluorescence (AID 1116); conditions: COS7-hLAP1 lysate binding, 635 nm fluorescence, higher = more signal
[10] = target: Alpha-bungarotoxin (Bungarus multicinctus) (UniProt P60615); assay: alpha-bungarotoxin binders on microarray, profiling panel, artefact control for SMM control protein annotation, biochemical, small-molecule microarray, Alexa647 label, 635/667 nm fluorescence (AID 1117); conditions: alpha-BTX-A647 binding fluorescence, higher = more signal
Albumin (Bos taurus) = Albumin (Bos taurus) (UniProt P02769); assay: bovine serum albumin binders on microarray, profiling panel, artefact control for SMM control protein annotation, biochemical, small-molecule microarray, Alexa647 label, 635/667 nm fluorescence (AID 1118); conditions: BSA-A647 binding, fluorescence 635 nm, higher = more signal;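 note: score merges 667 nm emission intensity and signal-to-noise per printed compound spot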
[11] = small-molecule microarray binders of probe aXIP, primary screen, biochemical, NeuroSMM set, 635/667 nm fluorescence (AID 1119); conditions: higher = more signal, called active from +8 up or from −8 down;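 note: probe is the protein aXip251-270 applied at 1 µg/mL to compound-printed slides; binding of probe to printed compounds measured as 667 nm fluorescence plus signal to noise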
[12] = small-molecule binders of probe aNOTCH3, primary screen, biochemical, small-molecule microarray, 635/667 nm fluorescence (AID 1120); conditions: higher = more signal;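 note: probe is a biotin-tagged antibody raised against NOTCH3 rather than NOTCH3 protein; score merges spot fluorescence near 667 nm with spot signal to noise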
[13] = small-molecule binders of probe aNOTCH2, primary screen, biochemical, small-molecule microarray, 635/667 nm fluorescence (AID 1121); conditions: higher = more signal;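 note: score merges feature fluorescence read at 667 nm with its signal to noise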
[14] = target: Carbonic anhydrase 2 (Homo sapiens) (UniProt P00918); assay: CAII small-molecule binders, profiling panel, biochemical, small-molecule microarray, Alexa647-labelled CAII (AID 1122); conditions: CAII-A647 binding fluorescence, higher = more signal
[15] = COS7 lysate on small-molecule microarray, probe aHis, 635 nm (AID 1123); conditions: COS7 cell lysate, fluorescence, higher = more signal;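 note: z-score combines 667nm fluorescence intensity with signal-to-noise per printed compound spot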
[16] = compound binding in COS7 lysate, probe aLAP1, primary screen, cell lysate, small-molecule microarray (AID 1124); conditions: probe aLAP1, fluorescence, higher = more signal;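 note: lysate comes from COS7 cells expressing LAP1 and is applied at 0.3 µg/mL; score merges spot fluorescence near 667 nm with signal-to-noise over triplicate slides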
Sam68 (KHDRBS1) = assay: Sam68 small-molecule binders, primary screen, biochemical, small-molecule microarray, 635 nm fluorescence (AID 1125); conditions: small-molecule microarray binding, higher = more signal;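 note: score merges 667 nm channel intensity with signal to noise over triplicate slides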
[17] = system: Chordin-like protein 2 (CHRDL2); assay: CHRDL2 small-molecule binders, primary screen, biochemical, small-molecule microarray, 635 nm fluorescence (AID 1126); conditions: small-molecule microarray binding, fluorescence 635 nm; higher = more signal;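 note: printed compound slides probed with Chrdl2 protein at 4 µg/mL for 1 h at 4 C; score merges 667 nm emission intensity with signal to noise over three replicate slides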
[18] = target: Concanavalin-A (Canavalia ensiformis) (UniProt P02866); assay: ConA small-molecule binders, primary screen, artefact control for SMM control protein annotation, biochemical, small-molecule microarray, Alexa647 label, 635 nm (AID 1127); conditions: ConA-A647 binding fluorescence, higher = more signal;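 note: z combines 667 nm emission intensity with signal-to-noise across three replicate slides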
Concanavalin-A (Canavalia ensiformis), sequence (P02866 whole entry, looked up): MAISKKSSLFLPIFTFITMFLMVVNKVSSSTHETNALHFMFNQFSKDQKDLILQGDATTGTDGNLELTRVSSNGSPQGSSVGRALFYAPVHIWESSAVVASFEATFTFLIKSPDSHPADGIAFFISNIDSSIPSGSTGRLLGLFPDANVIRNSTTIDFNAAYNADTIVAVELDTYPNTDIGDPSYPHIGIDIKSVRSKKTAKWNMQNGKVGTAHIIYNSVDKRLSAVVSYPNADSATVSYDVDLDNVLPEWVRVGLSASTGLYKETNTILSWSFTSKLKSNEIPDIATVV

Albumin (Bos taurus), sequence (P02769 whole entry, looked up): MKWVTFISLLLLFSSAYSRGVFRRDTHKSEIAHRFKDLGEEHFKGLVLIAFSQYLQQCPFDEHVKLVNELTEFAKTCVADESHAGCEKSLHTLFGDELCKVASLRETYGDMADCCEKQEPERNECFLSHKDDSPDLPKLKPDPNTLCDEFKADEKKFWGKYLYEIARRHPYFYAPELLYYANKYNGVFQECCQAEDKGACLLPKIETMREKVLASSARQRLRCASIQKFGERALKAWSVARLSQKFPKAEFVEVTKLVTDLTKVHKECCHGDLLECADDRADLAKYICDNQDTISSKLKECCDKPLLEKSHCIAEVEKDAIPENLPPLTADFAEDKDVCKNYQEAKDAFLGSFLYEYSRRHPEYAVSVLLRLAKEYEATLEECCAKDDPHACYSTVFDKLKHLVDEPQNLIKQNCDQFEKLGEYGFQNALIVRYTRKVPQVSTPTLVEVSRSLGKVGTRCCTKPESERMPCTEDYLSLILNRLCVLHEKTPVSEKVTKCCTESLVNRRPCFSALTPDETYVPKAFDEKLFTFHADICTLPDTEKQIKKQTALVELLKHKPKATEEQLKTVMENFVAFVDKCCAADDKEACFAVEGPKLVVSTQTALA
Left-right determination factor 2 (Homo sapiens), sequence (O00292 whole entry, looked up): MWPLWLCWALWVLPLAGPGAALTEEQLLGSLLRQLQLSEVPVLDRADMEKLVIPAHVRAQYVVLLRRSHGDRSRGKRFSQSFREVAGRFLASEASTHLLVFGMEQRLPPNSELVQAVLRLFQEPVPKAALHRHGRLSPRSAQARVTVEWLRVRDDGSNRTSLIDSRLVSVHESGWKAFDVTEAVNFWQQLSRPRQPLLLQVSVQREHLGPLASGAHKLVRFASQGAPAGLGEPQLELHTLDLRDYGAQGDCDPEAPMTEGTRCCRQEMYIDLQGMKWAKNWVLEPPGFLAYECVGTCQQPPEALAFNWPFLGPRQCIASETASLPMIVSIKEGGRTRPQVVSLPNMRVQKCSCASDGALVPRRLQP
Torsin-1A-interacting protein 1 (Homo sapiens), sequence (Q5JTV8 whole entry, looked up): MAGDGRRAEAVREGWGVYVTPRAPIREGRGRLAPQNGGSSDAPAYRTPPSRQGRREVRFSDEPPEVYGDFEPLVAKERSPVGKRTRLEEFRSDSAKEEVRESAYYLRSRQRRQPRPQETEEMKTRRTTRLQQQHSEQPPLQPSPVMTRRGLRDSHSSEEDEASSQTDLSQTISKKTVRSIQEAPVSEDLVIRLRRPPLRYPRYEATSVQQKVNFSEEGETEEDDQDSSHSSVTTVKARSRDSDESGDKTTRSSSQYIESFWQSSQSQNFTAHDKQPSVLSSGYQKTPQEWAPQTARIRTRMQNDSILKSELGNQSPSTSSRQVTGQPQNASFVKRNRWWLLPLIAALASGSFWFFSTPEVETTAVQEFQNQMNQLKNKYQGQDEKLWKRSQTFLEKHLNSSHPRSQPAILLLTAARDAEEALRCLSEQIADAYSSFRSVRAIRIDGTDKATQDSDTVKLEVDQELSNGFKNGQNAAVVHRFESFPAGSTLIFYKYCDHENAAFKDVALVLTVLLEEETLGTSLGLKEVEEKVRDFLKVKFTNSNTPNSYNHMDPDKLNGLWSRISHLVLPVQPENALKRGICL
Alpha-bungarotoxin (Bungarus multicinctus), sequence (P60615 whole entry, looked up): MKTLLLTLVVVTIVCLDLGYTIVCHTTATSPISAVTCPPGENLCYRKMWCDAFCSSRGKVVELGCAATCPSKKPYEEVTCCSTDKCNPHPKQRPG

Compound | composite z-score [1] | z-score [2] | composite z-score [3] | composite z-score [4] | composite z-score [5] | composite z-score [6] | composite z-score [7] | composite z-score [8] | composite z-score [9] | composite z-score [10] | composite z-score (Albumin (Bos taurus)) | composite Z-score [11] | composite z-score [12] | composite z-score [13] | composite z-score [14] | composite z-score [15] | composite z-score [16] | composite z-score (Sam68 (KHDRBS1)) | composite z-score [17] | composite z-score [18]
O=C1[C@H]2C=C(I)[C@H](C[C@@H]2c2ccccc2)[C@@]12CO2 | -0.0983 | -3.6 | 0.208 | -0.68 | -0.661 | -0.0977 | -0.117 | -0.172 | 0.126 | 0.0292 | -0.406 | -0.623 (inactive) | -0.0647 | -0.153 | -0.154 | -0.234 | -0.225 | 0.0643 | 0.664 | -0.267
CCOC(=O)C[C@H]1[C@H](OC(=O)c2cc3ccccc3oc2=O)[C@@H](NC(=O)CC(C)C)c2cc(OCCCO)ccc2N1C(=O)Cc1ccc(OC)cc1 | 0.653 | -0.0665 | 0.455 | -0.0388 | -0.61 | -0.16 | -0.206 | -0.238 | 0.571 | -0.472 | 0.136 | 0.642 (inactive) | -0.0376 | -0.146 | 0.607 | 0.935 | 0.18 | 0.887 | 0.0676 | 0.433
COC(=O)[C@H](Cc1ccccc1)N1CC2=CCCC=C[C@@H]2[C@H]1[C@H](O)Cc1ccccc1 | 0.216 | -1.74 | -0.149 | 1.09 | -0.749 | -0.0977 | 0.427 | 1.79 | 0.545 | 0.831 | 0.0618 | 0.495 (inactive) | 0.17 | -0.118 | 0.708 | 0.25 | 0.368 | 0.374 | 0.204 | 0.854
CCCC[C@H]1C[C@@H]1[C@@H]1N(C(C)=O)[C@H](c2cccc(OC)c2)CC12CC2 | -0.223 | -0.103 | -0.305 | 1.03 | 0.878 | -0.0276 | 0.0278 | -0.643 | 0.632 | 0.154 | 0.219 | 0.797 (inactive) | 0.0026 | 0.0112 | 0.202 | 0.808 | 0.603 | -0.658 | -1 | -0.745
CC(C)[Si](C#CCCc1ccccc1)(O[C@H](c1ccccc1)c1cn(Cc2ccccc2)nn1)C(C)C | 1.32 | -1.53 | 0.345 | 0.138 | -0.662 | -0.0239 | -0.338 | -0.0827 | 0.427 | 0.544 | 0.246 | 0.546 (inactive) | 0.073 | -0.115 | 0.204 | 1.12 | 0.0218 | 1.02 | 0.721 | 0.949
CCCCC(O)C1C=CC2C(=O)N(c3ccccc3)C(=O)C2N1Nc1ccccc1 (stereo not given) | 1.24 | -0.375 | -0.484 | 1.14 | 1.06 | 0.0153 | 0.232 | 0.331 | 0.721 | 1.45 | 0.901 | -0.539 (inactive) | 0.0248 | -0.0596 | 0.0784 | 2.59 | -0.0672 | 0.576 | -1.17 | 0.557
